Records with an inconclusive call do not appear. A number with no mark means an inactive call. Active and inactive are the calls of the source. The call rests on the fitted dose curve; in most records, active means well fitted inhibition curve with a large enough effect; inconclusive means small, poorly fitted or top-dose-only effect; inactive means flat fitted curve, though single readings scatter.
Assay: P-glycoprotein substrates identified in KB-8-5-11 adenocarcinoma cell line, qHTS therapeutic library screen (AID 1346987); further: nearly all actives have a fitted effect of over 65% in size
Conditions: KB-8-5-11 (P-gp overexpressing) viability, CellTiter-Glo, 72 h; series mostly up to 44.5 µM; activity change, negative = cytotoxicity: at the top concentration
In short: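 P-gp-mediated resistance screen: KB-8-5-11 cells treated 72 h with compounds in dose-response. CellTiter-Glo viability.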
On the % scale 0 is the no-effect control and ±100 the full control effect; potency means the concentration at half of the fitted maximal effect.

| SMILES | activity change, negative = cytotoxicity | Potency | outcome |
| --- | --- | --- | --- |
| Cc1cc(OCCCc2c(C(=O)O)n(Cc3cccnc3)c3c(-c4c(COc5ccc(N6CCN([S+](C)(=O)[O-])CC6)cc5)nn(C)c4C)cccc23)cc(C)c1Cl | -1.24% | – | – |
| C=C1C(=O)OC2C=C(C)CCC=C(C)CCC12 (stereo not drawn) | 6.93% | – | – |
| Clc1cc(Cl)cc(CNc2ncncc2-c2ccc3c(c2)OCO3)c1 | – | 13.2 µM (active) | – |
| O=C(NC1CCOCC1)c1ccc(-c2cc(-c3cn[nH]c3-c3ccccn3)ccn2)cc1 | – | inactive | – |
| N[C@H](CSC(c1ccccc1)(c1ccccc1)c1ccccc1)C(=O)O | – | – | inactive |
| COc1ccc(Cc2ccc(NC(N)=O)cc2)cc1-c1cccc(Cl)c1 | -14% | – | – |
| C[C@H](NC(=O)c1sccc1OCc1ccc(Cl)cc1)c1ccccc1 | – | 14.8 µM (active) | – |
| COc1ccc(-c2coc3cc(O)ccc3c2=O)cc1 | 4.99% | – | – |
| CC1(C)CCC[C@@]2(C)[C@@H]1CC[C@@]1(C)OC(=O)C[C@H]21 | 5.11% | – | – |
| O=C1C[C@@H](c2ccc(O)cc2)Oc2cc(O)cc(O)c21 | -3.25% | – | – |
| CC1(C)CCC(CN2CCN(c3ccc(C(=O)NS(=O)(=O)c4ccc(NCC5CCOCC5)c([N+](=O)[O-])c4)c(Oc4cnc5[nH]ccc5c4)c3)CC2)=C(c2ccc(Cl)cc2)C1 | – | – | inactive |
| CC[C@]1(O)C[C@@H]2CN(CCc3c([nH]c4ccccc34)[C@@](C(=O)OC)(c3cc4c(cc3OC)N(C=O)[C@@H]3C45CCN4CC=C[C@](CC)([C@H]45)[C@@H](OC(C)=O)[C@]3(O)C(=O)OC)C2)C1 (stereo partly drawn) | -41.3% | – | – |
| COC[C@@H](c1ccc(C(F)(F)F)cc1)N1CCN(C2(C)CCN(C(=O)c3c(C)ncnc3C)CC2)C[C@H]1C | 5.37% | – | – |
